Our source for the inhibition values is PubChem BioAssay AID651699 (Sanford-Burnham Center for Chemical Genomics, 2012).

Hit rate of the full screen: of about 360,000 compounds, about 2,100 (0.58%) were called active. The entries come from a sample that favours actives as a whole. A number with no mark means an inactive call. No stated cut-off is given here; in the data, active means inhibition above about 36%; inactive means the rest.

One may read the inhibition as the drop in the measured response relative to a control, in per cent.

The target of this experiment is NEDD8-conjugating enzyme Ubc12 (Homo sapiens) + NEDD8-activating enzyme E1 regulatory subunit (Homo sapiens) (UniProt P61081+Q13564). Put plainly: inhibitors of cullin neddylation, primary screen, biochemical, TR-FRET, uHTS, NAE and Ubc12 (AID 651699). The following applies: at 25 µM, active compounds read high. (In general: In TR-FRET formats the signal depends on donor and acceptor labels being close together.)
Chain of NEDD8-conjugating enzyme Ubc12 (Homo sapiens) + NEDD8-activating enzyme E1 regulatory subunit (Homo sapiens) (P61081 whole entry, looked up): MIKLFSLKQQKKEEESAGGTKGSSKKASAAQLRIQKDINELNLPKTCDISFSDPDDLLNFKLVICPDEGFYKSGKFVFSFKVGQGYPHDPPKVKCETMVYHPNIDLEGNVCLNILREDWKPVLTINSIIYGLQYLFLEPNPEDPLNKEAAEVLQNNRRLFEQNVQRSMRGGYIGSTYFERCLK
Chain of NEDD8-conjugating enzyme Ubc12 (Homo sapiens) + NEDD8-activating enzyme E1 regulatory subunit (Homo sapiens) (Q13564 whole entry, looked up): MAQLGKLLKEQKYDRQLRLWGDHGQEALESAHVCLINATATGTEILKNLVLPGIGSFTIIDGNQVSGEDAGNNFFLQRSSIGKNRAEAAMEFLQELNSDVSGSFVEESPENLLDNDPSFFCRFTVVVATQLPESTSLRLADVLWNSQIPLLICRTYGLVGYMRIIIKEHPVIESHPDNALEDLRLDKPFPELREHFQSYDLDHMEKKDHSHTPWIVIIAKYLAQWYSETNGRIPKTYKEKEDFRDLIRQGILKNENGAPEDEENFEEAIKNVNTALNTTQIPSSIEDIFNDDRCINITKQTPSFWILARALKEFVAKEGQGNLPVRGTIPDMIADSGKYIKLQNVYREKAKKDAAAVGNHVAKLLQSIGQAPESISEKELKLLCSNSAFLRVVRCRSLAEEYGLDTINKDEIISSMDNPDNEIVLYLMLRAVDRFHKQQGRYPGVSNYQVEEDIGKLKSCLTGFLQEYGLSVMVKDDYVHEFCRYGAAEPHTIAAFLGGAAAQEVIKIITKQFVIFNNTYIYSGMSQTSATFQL
As to `CCN(CC(=O)Nc1c(F)cccc1F)C(=O)c1ccc(-c2ccc(C(C)=O)cc2)o1`, the inhibition was 71.9% (active).
The figure for `COc1ccc(C2CC(c3cccs3)=NN2C(=O)COC(=O)c2cc3ccccc3cc2O)cc1OC` (centres undefined) is 0.97%; for `COCCn1nnnc1C(c1cc2ccc(OC)cc2[nH]c1=O)N1CCc2ccccc2C1` (centres undefined) it is -11.9%; for `O=C(CSc1ccc(/C=N/NC(=O)c2cccc(F)c2)o1)Nc1ccccc1` it is -3.46%.
On to `O=C(CNC(=O)c1cccnc1)N/N=C/c1cc(Br)c(O)c(Br)c1`, for which the inhibition is 5.12%.
`COc1cc2c(cc1CNC[C@H]1O[C@@H](n3cnc(C(N)=O)n3)[C@H](O)[C@@H]1O)OCO2`: the inhibition was 0.3%.
The figure for `COCCn1c(C)cc(C(=O)CSc2nnc(C3CC3)n2C2CC2)c1C` is 2.64%; for `S=c1[nH]nc(/C=C/c2ccccc2)o1` it is 40.5% (active).
The figure for `COC(=O)C1(C(=O)OC)C[C@H](c2ccccc2)N(Cc2ccccc2OC)[C@@H]1c1ccccc1` is -0.75%.
The figure for `CC(C(=O)NC1CCCC1)N1CCN(S(=O)(=O)c2ccccc2Cl)CC1` (centres undefined) is -0.01%; for `Cc1noc(C)c1C(=O)OCC(=O)N1CCN(S(=O)(=O)c2ccc3ccccc3c2)CC1` it is -4.19%; for `CCOC(=O)c1cc(C(C)C)sc1NC(=O)COC(=O)c1nccnc1N` it is 45.2% (active).
As to `C1=C(N2CCOCC2)/C(=C/c2nc3ccccc3[nH]2)CC1`, the inhibition was 43% (active).
As for `CCOC(=O)N1CCC(NC(=O)CN2C(=O)COc3ccc(C(C)(C)C)cc32)CC1`, the inhibition is -0.68%.
For `CCOc1cc(/C=N/Nc2cc(C)nc3ccc(C)cc23)ccc1O`, the inhibition is 39.9% (active).
`CCCC(=O)N1CCC1(C)C(=O)NS(=O)(=O)c1ccc(Cl)cc1` (centres undefined): the inhibition is 5.26%.
On to `COc1ccc(C2OC(=O)CC2C(=O)NC(C)C)cc1` (centres undefined), for which the inhibition is 4.68%.
`Cc1cnc(CN(C)C(=O)C2CCC(=O)N(CCc3cccc(F)c3)C2)[nH]1` (centres undefined): the inhibition was -3.06%.
Take `CC1CCCC(NC(=O)CN2CCN(Cc3ccc(Cl)cc3)C2=O)C1C` (centres undefined): the inhibition was 5.5%.
With `C=CCn1c(SCc2nnc(-c3ccccc3)o2)nnc1C(O)c1ccccc1` (centres undefined), the inhibition was 5.64%.
In the case of `COCCn1c(Cc2cccn2C)nnc1SCC(=O)Nc1nccs1` it was -1.55%; in that of `COc1ccc(CNC(=O)[C@@H]2CC=C[C@@H]3CCN(C4CC4)C(=O)[C@@H]32)cc1`, 4.74%.
Turning to `CCOCCCNC(=O)C(NC(=O)c1ccccc1O)c1ccccc1` (centres undefined), the inhibition is 46.5% (active).
As for `Cc1ccc(NC(=O)CN(C)C(=O)COC(=O)C(C)(C)Oc2ccc(Cl)cc2)cc1`, the inhibition was 9.98%.
For `CC(C)c1cc(C(=O)N/N=C/c2ccoc2)c(O)c(C(C)C)c1`, the inhibition is 49.1% (active).
Regarding `CC(=O)NS(=O)(=O)c1ccc(N/C(N)=N/c2nc(C)cc(C)n2)cc1`, the inhibition is -11.7%.
`OCC[C@H]1C[C@H](O)[C@@H](O)[C@]2(Cc3ccccc3CO2)O1`: the inhibition is -28.9%.
In the case of `Cc1sc2c(c1C)c(=O)n(-c1ccccc1)c1nncn21`, the inhibition is -4.64%.
In the case of `CCOCCCNC(=O)C(NC(=O)CNC(=O)c1ccccc1)c1ccc(C)cc1` (centres undefined) it was 2.03%.
In the case of `O=[N+]([O-])c1ccc2c(c1)C(O)n1nc(-c3ccccc3)nc1S2` (centres undefined) it was -7.67%; in that of `COc1cccc(NC(=O)CN(C)C(=O)c2cc(Cl)nc3ccccc23)c1`, -0.49%.
In the case of `CCOc1ccc2ccccc2c1/C=N/NC(=O)c1c(C)cc(C)[nH]c1=O` it was -12.9%; in that of `N#Cc1ccc(/C=C2\CCn3c2nc2cc(C(=O)O)ccc2c3=O)cc1`, 63.7% (active); in that of `CN(C(=O)COC(=O)c1cc(-c2ccco2)nc2ccccc12)C1CCS(=O)(=O)C1` (centres undefined), -19.8%.
`COc1c(C(C)C)oc2cc3oc(=O)ccc3cc12`: the inhibition was 36.1%.
Consider `O=C(NCC1CCCO1)c1cc2c([nH]c3ccccc32)c(-c2ccc(F)cc2)n1` (centres undefined), for which the inhibition was 21%.
Regarding `COc1cc(C2/C(=C(\O)c3ccc4c(c3)CC(C)O4)C(=O)C(=O)N2c2nnc(C)s2)cc(OC)c1OC` (centres undefined), the inhibition was -20.5%.
Take `CCSC1=NCCN1C(=O)c1ccc(S(=O)(=O)N(CC)CC)cc1`: the inhibition is -10.5%.
As to `N/C(Cc1ccc([N+](=O)[O-])cc1)=N\OC(=O)C1CCCCC1`, the inhibition is -35.6%.
`Cc1ccc(O)c(NC(=S)NC(=O)COc2ccc(Br)cc2)c1`: the inhibition is 12.7%.
Turning to `COc1ccc2[nH]c(=O)c(CNc3ccc(C)c(C)c3)cc2c1`, the inhibition was 23.5%.
Consider `O=C(NC(=S)Nc1ccc(Cl)c(C(=O)O)c1)c1cncc(Br)c1`, for which the inhibition was -4.06%.
On to `CSc1nc2nc3c(c(=O)n2[nH]1)CCC3`, for which the inhibition is -7.01%.
`COc1ccc(C2C(C#N)=C(N)N(c3ncn[nH]3)C3=C2C(=O)CCC3)cc1` (centres undefined): the inhibition is -6.24%.
In the case of `N#Cc1ccc(S(=O)(=O)NCC(=O)OCC(=O)NCCc2ccccc2)cc1`, the inhibition was -11.3%.
In the case of `COc1ccc(C2C(C(C)=O)=C(O)C(=O)N2CCc2c[nH]c3ccccc23)cc1` (centres undefined), the inhibition was -15.3%.
In the case of `O=C(N[C@H]1C/C=C\C(c2ccc(F)cc2)N(Cc2ccccc2)C(=O)C1)OCC1c2ccccc2-c2ccccc21` (some centres undefined), the inhibition was -23.7%.
Consider `CC(NC(=O)CN1CCN(Cc2ccc(Cl)cc2)C1=O)c1ccc2c(c1)OCCO2` (centres undefined), for which the inhibition is -6.96%.
For `CS(=O)(=O)c1ccc2nc(NC(=O)c3ccc(Cl)nc3)sc2c1`, the inhibition was 65.7% (active).
`O=C(/C=C/c1cn(-c2ccccc2)nc1-c1ccc2c(c1)OCCO2)NCCCN1CCOCC1`: the inhibition was 46.4% (active).
Regarding `O=S(=O)(c1cccc(Cn2nnc(-c3ccc(F)cc3)n2)c1)N1CCOCC1`, the inhibition was -1.01%.
`Cc1cc(NC(=O)c2ccccc2C)no1`: the inhibition is -11.1%.
With `CC(=O)Nc1ccc(S(=O)(=O)N(CCc2ccccc2)CC(=O)N/N=C/c2ccc(C(=O)O)cc2)cc1`, the inhibition was -5.24%.
As to `CCOc1ccc(C2c3[nH]c4ccccc4c3CCN2Cc2cccn2-c2ncccn2)cc1` (centres undefined), the inhibition was 16.1%.
In the case of `O=C(NC1CC1)C(Cc1ccccc1)NS(=O)(=O)c1ccccc1F` (centres undefined) it was -5.68%; in that of `Cc1cccn2c(=O)c3cc(C(=O)NCCN4CCOCC4)c(=N)n(Cc4cccnc4)c3nc12`, 68.3% (active); in that of `CC(C)Cc1nc(Cl)c(C#N)c2c1CCC2`, -5.13%.
As to `CC(C)Cn1cnc2c1c(=O)n(CC(=O)NN)c(=O)n2Cc1ccccc1`, the inhibition is 3.73%.
For `Cc1ccc(N/N=C2\COC(C)(C)CC2=O)cc1`, the inhibition was 0.52%.
As for `Oc1cccc(C2c3[nH]c4ccccc4c3CCN2Cc2cnn(-c3ccccc3)c2)c1` (centres undefined), the inhibition is 25.4%.
The figure for `O=C(CSc1nnc(-c2ccncc2)n1C1CCCCC1)Nc1ccccc1` is -3.98%; for `COc1ccc(OC)c(C(C)NC(=S)Nc2ccc(S(=O)(=O)Nc3ncccn3)cc2)c1` (centres undefined) it is 5.42%.
Consider `CCN(C[C@H]1N[C@@](CC)(C(=O)OC)[C@H]2C(=O)N(Cc3ccccc3)C(=O)[C@@H]12)S(=O)(=O)c1ccc(C(F)(F)F)cc1`, for which the inhibition is 2.27%.
As to `Cn1c(=O)c(Sc2ccc(Cl)cc2)c(O)c2ccccc21`, the inhibition was -5.74%.
Consider `COc1ccc(OC)c(NC(=O)CSc2nc(N)c(-c3ccccc3)c(=O)[nH]2)c1`, for which the inhibition was 26.4%.
As for `CC1(C)CC(=O)C2=C(C1)Nc1cc(C(=O)c3ccccc3)ccc1NC2c1ccccn1` (centres undefined), the inhibition was 24.5%.
As for `CC(=O)N1c2ccc(S(=O)(=O)N(C)CC(=O)N(C)Cc3ccccc3)cc2CC1C` (centres undefined), the inhibition is 1.96%.
With `Cc1cc(C)c(-c2c(O)c3ccccc3n(C)c2=O)c(C)c1`, the inhibition was 43.4% (active).
The figure for `CCOc1ccc(NC(=O)c2ccc(CSc3nnnn3C)cc2)cc1` is 1.1%.
On to `NC(=O)C1CCN(C(=O)/C(=C/c2ccco2)NC(=O)c2ccccc2)CC1`, for which the inhibition is 2.01%.
Take `O=Cc1c(Nc2ccccc2Cl)nc2ccccn2c1=O`: the inhibition was -6.5%.
In the case of `CCOC(=O)c1cc(C)sc1NC(=O)C1CCC1`, the inhibition is -7.86%.
For the compound `O=c1cc(CN2CCCCCCC2)c2c(ccc3ccccc32)o1`, the inhibition is 47.4% (active).
Regarding `COc1cccc(C2c3[nH]c4ccccc4c3CCN2Cc2cccc(C)n2)c1` (centres undefined), the inhibition is 48.7% (active).
As to `CCCn1c(=O)c(-c2ccccc2)c(O)c2ccccc21`, the inhibition was 44.3% (active).
As to `Cc1nc2sc(C(=O)c3ccccc3)c(N)c2c2c1CCCC2`, the inhibition was 47.1% (active).
For `COC(=O)c1ccc2nc(-c3ccc(OC)c(OC)c3)c(Cc3ccccc3)n2c1`, the inhibition is 41.4% (active).
For `COc1cccc(/C=C/C(=O)OCC(=O)N2CCCc3ccccc32)c1`, the inhibition is 40.6% (active).
In the case of `CC(C)(C)c1cc2cccnc2n1Cc1ccccc1` it was 24.2%; in that of `CCCCCCC(=O)Nc1nc(C)c(-c2csc(Nc3cccc(OC)c3)n2)s1`, -13.8%.
Regarding `O=C(NCc1cccc(C(F)(F)F)c1)c1ccc2sc(COCCO)nc2c1`, the inhibition is 3.36%.
In the case of `CCOc1ccc2[nH]c(=O)c(CN(Cc3nnnn3CCc3ccccc3)CC3CCCO3)cc2c1` (centres undefined), the inhibition was 44% (active).
With `COCCNC(=S)N1CCN(C)CC1`, the inhibition is 2.77%.
`CCOC(=O)c1cnc(SCC(=O)Nc2cccc(OC)c2)nc1N`: the inhibition was -0.72%.
